The source made the active and inactive calls.

These results are taken from PubChem BioAssay.

The nature of assay [1]: optical density shifts of acrAB sulA E. coli – strain DRC41, OD650, 48 h, E. coli filamentation inducer project, primary screen (AID 1152).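 Further: E. coli MC1000 strain DRC41 lacking acrAB efflux pump and sulA.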 Conditions: higher = more signal, called active from +8 up or from −8 down.
Assay [2] in a line: probe aLefty1 binding on compound microarray – biochemical, small-molecule microarray, 635/667 nm fluorescence, primary screen (AID 1153).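 Further: score merges spot fluorescence with signal-to-noise ratio from the scanned slide images.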 The conditions noted are these: higher = more signal.
Assay [3] is described as follows: plasmodial surface anion channel blockers, osmotic lysis – cell-based, P. falciparum Indochina, OD700, 1 h, primary screen (AID 1154). Conditions: P. falciparum Indochina infected RBC osmotic lysis, higher = more signal, called active from +8 up or from −8 down.
Assay [4] is described as follows: plasmodial surface anion channel blockers, osmotic lysis – cell-based, P. falciparum Indochina, OD700, 2 h, primary screen (AID 1155).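 Further: lysis reports solute entry through the parasite surface anion channel PSAC.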 Conditions: P. falciparum Indochina infected erythrocytes, higher = more signal, called active from +8 up or from −8 down.
The nature of assay [5]: changes in parasitized red cell lysis, either direction – P. falciparum Indochina, OD700, 3 h, PSAC antagonist project, primary screen (AID 1156). Conditions: P. falciparum-infected erythrocytes, osmotic lysis, higher = more signal, called active from +8 up or from −8 down.
Assay [6] is described as follows: plasmodial surface anion channel blockers, osmotic lysis – cell-based, P. falciparum Indochina, OD700, 18 h, primary screen (AID 1157). The conditions noted are these: P. falciparum Indochina infected erythrocytes, osmotic lysis OD700, 18 h; higher = more signal, called active from +8 up or from −8 down.
Assay [7] in a line: S6 kinase pathway phospho-S6 level changes – cell-based, A549, cytoblot, luminescence, serum-stimulated, primary screen (AID 1158).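 Further: serum-stimulated A549 lung adenocarcinoma cells; signal is phosphorylated S6 detected by cytoblot immunostaining with HRP secondary.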 The conditions noted are these: 5 h, higher = more signal.
The target in assay [8] is NADPH oxidase 2 (Homo sapiens) (UniProt P04839). Briefly: compounds shifting NOX2 Amplex Red fluorescence – cell-based, HEK293-NOX2, PMA-stimulated, NOX inhibitor project, primary screen (AID 1159). Further: test concentration not given here. Conditions: 45 min, higher = more signal, called active from +8 up or from −8 down.
Assay [9] concerns the target NADPH oxidase 4 (Homo sapiens) (UniProt Q9NPH5). Briefly: compounds shifting NOX4 Amplex Red fluorescence – cell-based, HEK293-NOX4, tetracycline-induced, NOX inhibitor project, primary screen (AID 1160). Conditions: HEK293-NOX4, Amplex Red H2O2 fluorescence, 45 min; higher = more signal, called active from +8 up or from −8 down.
Assay [10] concerns the target NADPH oxidase 5 (Homo sapiens) (UniProt Q96PH1). Briefly: compounds shifting NOX5 Amplex Red fluorescence – cell-based, HEK293-NOX5, NOX inhibitor project, primary screen (AID 1161). Conditions: HEK293-NOX5, ionomycin, 45 min, higher = more signal.
The nature of assay [11]: compound effects on lung adenocarcinoma cell viability – A549, calcein-AM fluorescence, 48 h, basal, profiling panel (AID 1162). Further: test concentration not given here. Conditions: higher = more signal.
Assay [12] in a line: compound effects on differentiated 3T3-L1 adipocyte viability – cell-based, 3T3-L1 adipocytes, calcein-AM fluorescence, 48 h, basal, profiling panel (AID 1163). Further: test concentration not given here. The conditions noted are these: 3T3-L1 adipocytes viability, higher = more signal.
Assay [13] can be described thus: compound effects on hepatocellular carcinoma cell viability – HepG2, calcein-AM fluorescence, 48 h, basal, profiling panel (AID 1164). Further: test concentration not given here. The conditions noted are these: higher = more signal.
Assay [14] in a line: compound effects on multiple myeloma cell viability – MM1S, calcein-AM fluorescence, 48 h, basal, profiling panel (AID 1165). Further: test concentration not given here. Conditions: higher = more signal.
Assay [15] can be described thus: calcein-AM signal in unstimulated myeloma cells – cell-based, calcein-AM fluorescence, 48 h, PK04 Diversity Set, profiling panel (AID 1166).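 Further: cells grown under basal conditions without added stimulus; test concentration not given here.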 The conditions noted are these: RPMI8226 myeloma viability, higher = more signal.
A short description of assay [16]: JC-1 mitochondrial signal, unstimulated HepG2 cells – cell-based, JC-1 fluorescence, 24 h, 100 nL compound, profiling panel (AID 1167). Further: test concentration not given here. The conditions noted are these: HepG2 mitochondrial potential, higher = more signal.
Assay [17] can be described thus: JC-1 mitochondrial signal, unstimulated adipocytes – cell-based, JC-1 fluorescence, 3T3-L1 adipocytes, 24 h, 100 nL compound, profiling panel (AID 1168). Further: test concentration not given here. Conditions: JC-1 mitochondrial fluorescence, higher = more signal, called active from +8 up or from −8 down.
A short description of assay [18]: JC-1 mitochondrial signal, unstimulated myeloma cells – cell-based, JC-1 fluorescence, RPMI8226, 24 h, 100 nL compound, profiling panel (AID 1169). Further: test concentration not given here. Conditions: JC-1 mitochondrial potential fluorescence, higher = more signal.
Assay [19] is described as follows: JC-1 mitochondrial signal, unstimulated MM1S myeloma – cell-based, JC-1 fluorescence, 24 h, 100 nL compound, profiling panel (AID 1170). Further: test concentration not given here. The conditions noted are these: MM1S mitochondrial potential, higher = more signal.
Assay [20] in a line: resazurin metabolic signal in A549 cells – cell-based, resazurin fluorescence, 24 h, PK04 Diversity Set, profiling panel (AID 1171). Further: test concentration not given here. The conditions noted are these: A549 viability, higher = more signal, called active from +8 up or from −8 down.

NADPH oxidase 4 (Homo sapiens), sequence (Q9NPH5 whole entry, looked up): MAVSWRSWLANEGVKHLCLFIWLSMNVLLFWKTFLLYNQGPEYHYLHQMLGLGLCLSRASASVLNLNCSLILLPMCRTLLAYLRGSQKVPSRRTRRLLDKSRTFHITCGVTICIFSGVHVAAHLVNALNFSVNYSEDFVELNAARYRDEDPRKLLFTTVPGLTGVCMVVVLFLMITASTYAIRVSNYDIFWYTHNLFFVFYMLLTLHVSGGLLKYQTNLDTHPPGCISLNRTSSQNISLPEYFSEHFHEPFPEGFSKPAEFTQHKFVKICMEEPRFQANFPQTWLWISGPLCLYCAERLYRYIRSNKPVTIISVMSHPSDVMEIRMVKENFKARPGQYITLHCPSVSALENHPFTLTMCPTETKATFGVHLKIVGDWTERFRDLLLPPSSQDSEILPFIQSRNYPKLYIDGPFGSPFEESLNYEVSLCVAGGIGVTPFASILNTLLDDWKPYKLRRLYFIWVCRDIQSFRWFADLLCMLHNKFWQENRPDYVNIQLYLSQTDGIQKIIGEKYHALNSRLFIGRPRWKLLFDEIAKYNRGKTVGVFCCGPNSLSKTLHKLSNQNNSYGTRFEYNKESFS
NADPH oxidase 5 (Homo sapiens), sequence (Q96PH1 whole entry, looked up): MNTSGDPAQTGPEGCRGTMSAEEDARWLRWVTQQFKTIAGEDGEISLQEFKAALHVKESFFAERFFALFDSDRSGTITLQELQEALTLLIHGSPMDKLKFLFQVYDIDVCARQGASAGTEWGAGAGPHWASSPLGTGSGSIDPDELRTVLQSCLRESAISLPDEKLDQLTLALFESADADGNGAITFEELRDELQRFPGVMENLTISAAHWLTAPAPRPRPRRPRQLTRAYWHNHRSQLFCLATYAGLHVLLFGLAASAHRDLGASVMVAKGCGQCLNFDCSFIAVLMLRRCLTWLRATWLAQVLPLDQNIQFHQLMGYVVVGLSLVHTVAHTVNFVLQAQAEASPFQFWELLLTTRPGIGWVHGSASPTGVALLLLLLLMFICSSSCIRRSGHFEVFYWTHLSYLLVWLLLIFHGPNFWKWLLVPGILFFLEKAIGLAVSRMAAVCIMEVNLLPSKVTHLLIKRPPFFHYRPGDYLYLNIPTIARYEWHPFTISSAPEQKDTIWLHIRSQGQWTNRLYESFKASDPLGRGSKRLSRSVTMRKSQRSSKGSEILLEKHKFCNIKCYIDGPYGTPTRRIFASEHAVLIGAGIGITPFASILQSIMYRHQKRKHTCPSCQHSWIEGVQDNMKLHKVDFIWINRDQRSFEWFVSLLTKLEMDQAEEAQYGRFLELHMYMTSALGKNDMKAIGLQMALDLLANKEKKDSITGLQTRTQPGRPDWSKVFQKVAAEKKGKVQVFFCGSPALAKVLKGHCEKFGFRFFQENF
NADPH oxidase 2 (Homo sapiens), sequence (P04839 whole entry, looked up): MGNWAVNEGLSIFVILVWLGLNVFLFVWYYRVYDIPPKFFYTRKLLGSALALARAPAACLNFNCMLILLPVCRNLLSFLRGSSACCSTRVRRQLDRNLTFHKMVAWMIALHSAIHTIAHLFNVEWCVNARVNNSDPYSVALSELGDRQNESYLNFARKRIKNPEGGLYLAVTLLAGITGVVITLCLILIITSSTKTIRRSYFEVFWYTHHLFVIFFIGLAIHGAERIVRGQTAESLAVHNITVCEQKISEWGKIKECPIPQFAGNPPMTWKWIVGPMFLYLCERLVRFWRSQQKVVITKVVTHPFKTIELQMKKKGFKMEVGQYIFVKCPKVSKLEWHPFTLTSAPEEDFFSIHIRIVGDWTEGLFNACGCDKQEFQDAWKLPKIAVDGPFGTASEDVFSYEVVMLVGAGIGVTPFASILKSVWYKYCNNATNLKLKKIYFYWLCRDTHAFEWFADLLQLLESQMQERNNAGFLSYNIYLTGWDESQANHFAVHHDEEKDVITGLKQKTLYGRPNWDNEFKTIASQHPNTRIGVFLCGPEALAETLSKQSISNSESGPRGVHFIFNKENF

`CC(CCC(=O)OC[C@H]1O[C@H](C#Cc2ccccc2)C=C[C@@H]1Oc1ccc(C)cc1)=NOC[C@@H](O)COCc1ccco1`: the z-score in assay [1] was 0.654 (inactive); in assay [3] it was 17.7 (active); in assay [4] it was 1.77 (inactive); in assay [5], 0.811 (inactive); in [6] it was 1.18 (inactive); in assay [7], 0.63. Besides, the z-score in assay [8] was -0.0388 (inactive); in [9], 0.811 (inactive); in [10], -0.37; in [11] it was 0.303; in [12] it was -0.135; in [13] it was -0.45. Also, the z-score in [14] is -2.4; in assay [15] it was -2.27; in assay [16] it was -1.54; in [17], 0.324 (inactive); in assay [18], -0.31; in [19] it was -1.31. In addition, the z-score in assay [20] was -0.0838 (inactive). In assay [2], this compound had a composite z-score of -0.839.

With `C[C@@H]1CC[C@H]2C(=O)O[C@H](COc3ccc(C(C)(C)C)cc3)CN2[C@H]1c1ccc(Br)cc1`, the z-score in assay [1] is -0.425 (inactive); in assay [3], 0.813 (inactive); in assay [4] it was 0.538 (inactive); in [5], -0.082 (inactive); in [6], 0.343 (inactive); in [7], -0.53. Also, the z-score is 0.0709 (inactive) in assay [8]; -1.99 (inactive) in assay [9]; 0.568 in assay [10]; 1.29 in assay [11]; 0.0543 in assay [12]; 0.0624 in assay [13]. For the same compound, the z-score in [14] was -0.232; in assay [15], -0.0964; in assay [16] it was -1.12; in assay [17], -0.204 (inactive); in assay [18], -0.132; in assay [19] it was 0.621. Moreover, the z-score in [20] was 1.19 (inactive). Further, the composite z-score in assay [2] was -0.279.

With `O=C1c2ccccc2[C@@]2(Cc3ccccc3N(C3CC3)C2=O)[C@H](c2ccc(CO)cc2)N1Cc1ccccc1C(F)(F)F`, the z-score was -0.262 (inactive) in assay [1]; 0.949 (inactive) in [3]; -0.28 (inactive) in [4]; -0.31 (inactive) in assay [5]; -1.41 (inactive) in [6]; 1.01 in assay [7]. In addition, the z-score is 0.136 (inactive) in assay [8]; -1.4 (inactive) in [9]; -0.129 in assay [10]; 0.238 in [11]; 0.4 in assay [12]; -0.772 in [13]. Besides, the z-score in [14] is 0.306; in [15], -0.522; in [16], 1.13; in [17], -0.474 (inactive); in assay [18], 0.84; in assay [19], -1.56. Moreover, in [20], the z-score is 0.164 (inactive). The composite z-score in assay [2] was 0.566.

Take `CC(C)=CCCC(C)=CCON=C1[C@H]2CCn3c(=O)n(C)c(=O)n3[C@H]2[C@H](O)[C@@H]2O[C@H]12`: the z-score in assay [1] is 0.459 (inactive); in [3], 0.306 (inactive); in [4] it was 0.197 (inactive); in assay [5], 0.0128 (inactive); in assay [6], 0.0078 (inactive); in [7], -0.48. In addition, the z-score was -2.6 (inactive) in assay [8]; 0.0699 (inactive) in [9]; 0.43 in assay [10]; 0.717 in assay [11]; -0.326 in assay [12]; 1.11 in assay [13]. Moreover, the z-score was 0.114 in assay [14]; -0.183 in assay [15]; 0.46 in [16]; -0.14 (inactive) in assay [17]; -0.2 in assay [18]; -0.731 in [19]. In assay [20], the z-score was -0.83 (inactive). In assay [2], this compound displayed a composite z-score of -0.115.
